Results reported in PubChem BioAssay AID1159580 (chemical genetic matrix, 2015).
Screen size: about 5,500 compounds; about 2,000 (36%) were called active. Not shown: some 18% with an inconclusive outcome. Cut-off read from the data, not from the text of the source: active = normalized growth mostly below about 0.91 (no sharp cut-off); inconclusive = no clear call, values can overlap the other calls; inactive = mostly above about 0.92. The list shows a part of the results.

Assay: chemical genetic growth profiling, strain panel (AID 1159580);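 note: tested at 20 µM; growth read once vehicle control cultures reached saturation at 30 °C; 1 = growth at the plate median or of vehicle wells; lower values mean less growth of the strain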
Details: growth OD

Measured: normalized growth

CCC(=O)Nc1ccc(Cl)c(Cl)c1
inactive: S. cerevisiae deletion strains, locus YJR043C, strain POL32, hits give low values 0.931 | S. cerevisiae deletion strains, locus YJR075W, strain HOC1, hits give low values 0.965 | S. cerevisiae deletion strains, locus YKL009W, strain mrt4, hits give low values 0.976 | S. cerevisiae deletion strains, locus YKL068W, hits give low values 0.999 | S. cerevisiae deletion strains, locus YKL085W, strain MDH1 (second series), hits give low values 0.999 | S. cerevisiae deletion strains, locus YKL085W, strain MDH1, hits give low values 0.999 | S. cerevisiae deletion strains, locus YKL160W, strain elf1, hits give low values 0.984 | S. cerevisiae deletion strains, locus YKL190W, strain CNB1, hits give low values 1 | S. cerevisiae deletion strains, locus YKR001C, strain vps1, hits give low values 0.973 | S. cerevisiae deletion strains, locus YKR026C, strain gcn3, hits give low values 1 | S. cerevisiae deletion strains, locus YKR091W, strain srl3, hits give low values 0.982 | S. cerevisiae deletion strains, locus YLL001W, strain dnm1, hits give low values 0.99 | S. cerevisiae deletion strains, locus YLL026W, hits give low values 0.989 | S. cerevisiae deletion strains, locus YLL041C, strain sdh2, hits give low values 0.996 | S. cerevisiae deletion strains, locus YLR027C, strain aat2, hits give low values 1 | S. cerevisiae deletion strains, locus YLR039C, strain RIC1, hits give low values 1.02 | S. cerevisiae deletion strains, locus YLR058C, strain SHM2, hits give low values 1 | S. cerevisiae deletion strains, locus YLR102C, strain apc9, hits give low values 1 | S. cerevisiae deletion strains, locus YLR221C, strain rsa3, hits give low values 0.986 | S. cerevisiae deletion strains, locus YLR258W, strain gsy2, hits give low values 0.996 | S. cerevisiae deletion strains, locus YLR262C, strain YPT6 (second series), hits give low values 1 | S. cerevisiae deletion strains, locus YLR262C, strain YPT6, hits give low values 0.978 | S. cerevisiae deletion strains, locus YLR268W, strain sec22, hits give low values 0.982 | S. cerevisiae deletion strains, locus YLR320W, strain mms22, hits give low values 0.969 | S. cerevisiae deletion strains, locus YLR330W, strain CHS5, hits give low values 0.995 | S. cerevisiae deletion strains, locus YLR342W, strain FKS1 (second series), hits give low values 0.981 | S. cerevisiae deletion strains, locus YLR342W, strain FKS1, hits give low values 0.973 | S. cerevisiae deletion strains, locus YLR357W, strain rsc2, hits give low values 0.952 | S. cerevisiae deletion strains, locus YLR370C, strain arc18, hits give low values 0.985 | S. cerevisiae deletion strains, locus YLR371W, strain rom2, hits give low values 1.01 | S. cerevisiae deletion strains, locus YLR384C, strain iki3, hits give low values 1.01 | S. cerevisiae deletion strains, locus YLR418C, strain cdc73, hits give low values 0.866 | S. cerevisiae deletion strains, locus YML016C, strain PPZ1, hits give low values 0.997 | S. cerevisiae deletion strains, locus YML032C, strain rad52, hits give low values 1 | S. cerevisiae deletion strains, locus YML120C, strain ndi1, hits give low values 1 | S. cerevisiae deletion strains, locus YML124C, strain tub3, hits give low values 1 | S. cerevisiae deletion strains, locus YMR058W, strain fet3, hits give low values 0.993 | S. cerevisiae deletion strains, locus YMR078C, strain ctf18, hits give low values 1 | S. cerevisiae deletion strains, locus YMR125W, strain sto1, hits give low values 0.98 | S. cerevisiae deletion strains, locus YMR129W, hits give low values 0.98 | S. cerevisiae deletion strains, locus YMR205C, strain PFK2, hits give low values 0.958 | S. cerevisiae deletion strains, locus YMR223W, strain ubp8, hits give low values 1 | S. cerevisiae deletion strains, locus YMR231W, strain pep5, hits give low values 0.997 | S. cerevisiae deletion strains, locus YMR263W, strain SAP30, hits give low values 0.986 | S. cerevisiae deletion strains, locus YMR307W, strain GAS1, hits give low values 0.843 | S. cerevisiae deletion strains, locus YNL067W, strain RPL9B, hits give low values 0.965 | S. cerevisiae deletion strains, locus YNL071W, strain lat1, hits give low values 0.987 | S. cerevisiae deletion strains, locus YNL128W, strain TEP1, hits give low values 0.988 | S. cerevisiae deletion strains, locus YNL153C, strain GIM3, hits give low values 0.988 | S. cerevisiae deletion strains, locus YNL209W, strain ssb2, hits give low values 0.988 | S. cerevisiae deletion strains, locus YNL233W, strain BNI4, hits give low values 0.976 | S. cerevisiae deletion strains, locus YNL248C, strain rpa49, hits give low values 0.991 | S. cerevisiae deletion strains, locus YNL250W, strain rad50, hits give low values 1.01 | S. cerevisiae deletion strains, locus YNL271C, strain bni1, hits give low values 1.01 | S. cerevisiae deletion strains, locus YNL298W, strain CLA4, hits give low values 0.995 | S. cerevisiae deletion strains, locus YNL307C, strain MCK1, hits give low values 0.992 | S. cerevisiae deletion strains, locus YNL322C, strain KRE1 (second series), hits give low values 0.987 | S. cerevisiae deletion strains, locus YNL322C, strain KRE1, hits give low values 0.995 | S. cerevisiae deletion strains, locus YNR049C, strain mso1, hits give low values 0.994 | S. cerevisiae deletion strains, locus YNR052C, strain pop2, hits give low values 1.02 | S. cerevisiae deletion strains, locus YOL006C, strain TOP1, hits give low values 0.885 | S. cerevisiae deletion strains, locus YOL012C, strain htz1 0.818 | S. cerevisiae deletion strains, locus YOL147C, strain pex11, hits give low values 0.999 | S. cerevisiae deletion strains, locus YOR001W, strain rrp6, hits give low values 0.994 | S. cerevisiae deletion strains, locus YOR061W, strain CKA2, hits give low values 0.997 | S. cerevisiae deletion strains, locus YOR069W, strain VPS5, hits give low values 1.01 | S. cerevisiae deletion strains, locus YOR070C, strain gyp1, hits give low values 0.998 | S. cerevisiae deletion strains, locus YOR080W, strain dia2, hits give low values 0.956 | S. cerevisiae deletion strains, locus YOR083W, strain WHI5, hits give low values 0.994 | S. cerevisiae deletion strains, locus YOR106W, strain vam3, hits give low values 0.988 | S. cerevisiae deletion strains, locus YOR136W, strain idh2, hits give low values 0.998 | S. cerevisiae deletion strains, locus YOR144C, strain elg1, hits give low values 0.995 | S. cerevisiae deletion strains, locus YOR184W, strain ser1, hits give low values 0.977 | S. cerevisiae deletion strains, locus YOR265W, strain rbl2, hits give low values 0.995 | S. cerevisiae deletion strains, locus YOR270C, strain vph1, hits give low values 0.992 | S. cerevisiae deletion strains, locus YOR290C, strain snf2, hits give low values 0.988 | S. cerevisiae deletion strains, locus YOR316C, strain cot1, hits give low values 1.01 | S. cerevisiae deletion strains, locus YPL051W, strain arl3, hits give low values 0.994 | S. cerevisiae deletion strains, locus YPL055C, strain LGE1, hits give low values 0.904 | S. cerevisiae deletion strains, locus YPL078C, strain atp4, hits give low values 0.988 | S. cerevisiae deletion strains, locus YPL106C, strain sse1, hits give low values 0.952 | S. cerevisiae deletion strains, locus YPL240C, strain hsp82, hits give low values 0.968 | S. cerevisiae deletion strains, locus YPL241C, strain CIN2, hits give low values 0.993 | S. cerevisiae deletion strains, locus YPR119W, strain clb2, hits give low values 1 | S. cerevisiae deletion strains, locus YPR141C, strain kar3, hits give low values 1.01 | S. cerevisiae deletion strains, locus YPR163C, strain tif3, hits give low values 0.997 | S. cerevisiae deletion strains, locus YPR167C, strain met16, hits give low values 1 | S. cerevisiae deletion strains, strain wtn01, hits give low values 1 | S. cerevisiae strains, strain wild type, hits give low values 0.994
